# Measured values published in PubChem BioAssay (NCATS).
# Results filed as inconclusive are left out. Where a call stands in place of a potency, no number is given. Active and inactive are the calls of the source. Calls follow the shape of the dose curve; as a rule, active = well fitted curve in the direction sought with a large enough effect; inconclusive = small, poorly fitted or top-dose-only effect, or another doubt; inactive = no such curve, though single readings can be large; an effect the other way counts as inactive or inconclusive. Positions of bridges follow the written chain, without caps; N, C: chain ends. Non-standard residues stand in square brackets, D forms with d. Residues, ends and D or L forms follow the SMILES beside them. ξ: configuration not given here. *: point of attachment. Octanoyl(6-Me) = CCC(C)CCCCC(=O)*; ξThr(3R) = C[C@@H](O)C(N)C(=O)O; dDab = NCC[C@@H](N)C(=O)O; Dab = NCC[C@H](N)C(=O)O
# Tests used:
# [1] = Quantitative High-Throughput drug screen in 47 multiple myeloma cell lines against the NCATS MIPE library collection: JJN3_DSMZ cell viability assay (AID 1918966; also: nearly all actives have a fitted effect of over 50% in size)
# Outline: (§1)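 Approved and investigational drugs from MIPE 4.0 were added by pin tool to 500 cells per well. After 48 hours at 37C, ATP-based CellTiter-Glo luminescence indicated remaining viability.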
# [2] = Quantitative High-Throughput drug screen in 47 multiple myeloma cell lines against the NCATS MIPE library collection: H1112_PLB cell viability assay (AID 1918967; also: nearly all actives have a fitted effect of over 30% in size)
# Outline: as §1
# [3] = Quantitative High-Throughput drug screen in 47 multiple myeloma cell lines against the NCATS MIPE library collection: KMS27_JCRB cell viability assay (AID 1918970); conditions: KMS27 myeloma cells, CellTiter-Glo ATP viability, 48 h; viability (% of DMSO): at 45.8 µM (top of the series); also: nearly all actives have a fitted effect of over 30% in size
# Outline: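 Luminescent ATP read-out (CellTiter-Glo, 5 min at room temperature) after 48 h compound exposure of 500 KMS27_JCRB cells per well; DMSO wells define full viability and media-only wells zero.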
# [4] = Quantitative High-Throughput drug screen in 47 multiple myeloma cell lines against the NCATS MIPE library collection: KMS12PE_JCRB cell viability assay (AID 1918972); also: nearly all actives have a fitted effect of over 30% in size
# Outline: (§2)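 qHTS of the MIPE 4.0 collection: 500 myeloma cells/well, 48 h drug exposure at 37C in 5% CO2, then CellTiter-Glo for 5 min at room temperature before luminescence reading.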
# [5] = Quantitative High-Throughput drug screen in 47 multiple myeloma cell lines against the NCATS MIPE library collection: KMS26_JCRB cell viability assay (AID 1918975); also: nearly all actives have a fitted effect of over 45% in size
# Outline: as §2
# [6] = Quantitative High-Throughput drug screen in 47 multiple myeloma cell lines against the NCATS MIPE library collection: NCIH929_DSMZ cell viability assay (AID 1918978); also: nearly all actives have a fitted effect of over 35% in size
# Outline: (§3)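 Viability after 48 h drug exposure was measured as ATP-dependent luminescence. Cells, 500 per well, sat at 37 °C under 5% CO2; DMSO wells set 100%, media-only wells 0%.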
# [7] = Quantitative High-Throughput drug screen in 47 multiple myeloma cell lines against the NCATS MIPE library collection: OCIMY1_PLB cell viability assay (AID 1918979); also: nearly all actives have a fitted effect of over 35% in size
# Outline: as §3
# [8] = Quantitative High-Throughput drug screen in 47 multiple myeloma cell lines against the NCATS MIPE library collection: MM1S_ATCC cell viability assay (AID 1918980); also: nearly all actives have a fitted effect of over 45% in size
# Outline: as §3
# [9] = Quantitative High-Throughput drug screen in 47 multiple myeloma cell lines against the NCATS MIPE library collection: MM1R_ATCC cell viability assay (AID 1918981); also: nearly all actives have a fitted effect of over 35% in size
# Outline: as §3
# [10] = Quantitative High-Throughput drug screen in 47 multiple myeloma cell lines against the NCATS MIPE library collection: KMS28PE_JCRB cell viability assay (AID 1918983); also: nearly all actives have a fitted effect of over 35% in size
# Outline: as §3
# [11] = Quantitative High-Throughput drug screen in 47 multiple myeloma cell lines against the NCATS MIPE library collection: KMS34_JCRB cell viability assay (AID 1918985); also: nearly all actives have a fitted effect of over 40% in size
# Outline: as §3
# [12] = Quantitative High-Throughput drug screen in 47 multiple myeloma cell lines against the NCATS MIPE library collection: MOLP8_DSMZ cell viability assay (AID 1918977); also: nearly all actives have a fitted effect of over 45% in size
# Outline: as §3
# [13] = Quantitative High-Throughput drug screen in 47 multiple myeloma cell lines against the NCATS MIPE library collection: Karpas25_ECACC cell viability assay (AID 1918968; also: nearly all actives have a fitted effect of over 35% in size)
# Outline: as §1
# [14] = Quantitative High-Throughput drug screen in 47 multiple myeloma cell lines against the NCATS MIPE library collection: KMS12BM_JCRB cell viability assay (AID 1918971); also: nearly all actives have a fitted effect of over 35% in size
# Outline: as §2
# [15] = Quantitative High-Throughput drug screen in 47 multiple myeloma cell lines against the NCATS MIPE library collection: L363_DSMZ cell viability assay (AID 1918984); also: nearly all actives have a fitted effect of over 40% in size
# Outline: as §3
# [16] = Quantitative High-Throughput drug screen in 47 multiple myeloma cell lines against the NCATS MIPE library collection: KMS20_JCRB cell viability assay (AID 1918973); also: nearly all actives have a fitted effect of over 45% in size
# Outline: as §1
# [17] = Quantitative High-Throughput drug screen in 47 multiple myeloma cell lines against the NCATS MIPE library collection: MMM1_PLB cell viability assay (AID 1918976); also: nearly all actives have a fitted effect of over 35% in size
# Outline: as §3
# [18] = Quantitative High-Throughput drug screen in 47 multiple myeloma cell lines against the NCATS MIPE library collection: LP1_DSMZ cell viability assay (AID 1918982); also: nearly all actives have a fitted effect of over 35% in size
# Outline: as §3
# [19] = Quantitative High-Throughput drug screen in 47 multiple myeloma cell lines against the NCATS MIPE library collection: KMS21BM_JCRB cell viability assay (AID 1918974); conditions: ATP luminescence, 48 h; viability: at 45.8 µM (top of the series)
# Outline: as §1
# Potency is read from the fitted curve at half-maximal effect.
SMILES,Potency [1],Potency [2],Potency [3],Potency [4],Potency [5],Potency [6],Potency [7],Potency [8],Potency [9],Potency [10],Potency [11],Potency [12],Potency [13],Potency [14],Potency [15],Potency [16],Potency [17],Potency [18],Potency [19]
CCOC(=O)C=C[C@H](C[C@@H]1CCNC1=O)NC(=O)[C@@H](CC(=O)[C@@H](NC(=O)c1cc(C)on1)C(C)C)Cc1ccc(F)cc1,inactive,inactive,inactive,inactive,inactive,inactive,inactive,inactive,inactive,inactive,inactive,–,–,–,–,–,–,–,–
CN[C@H](CC(C)C)C(=O)N[C@H]1C(=O)N[C@@H](CC(N)=O)C(=O)N[C@@H]2C(=O)N[C@H]3C(=O)N[C@H](C(=O)N[C@H](C(=O)O)c4cc(O)cc(O)c4-c4cc3ccc4O)[C@H](O)c3ccc(c(Cl)c3)Oc3cc2cc(c3O[C@@H]2O[C@H](CO)[C@@H](O)[C@H](O)[C@@H]2O[C@H]2C[C@](C)(N)[C@H](O)[C@H](C)O2)Oc2ccc(cc2Cl)[C@H]1O,inactive,inactive,–,inactive,inactive,–,inactive,–,inactive,inactive,–,inactive,–,–,–,–,–,–,–
C[C@@H]1CC[C@@]2(OC1)OC1CC3C4CC=C5CC(O)CCC5(C)C4CCC3(C)C1[C@@H]2C (some centres undefined),inactive,inactive,–,inactive,–,inactive,inactive,inactive,inactive,inactive,inactive,inactive,inactive,inactive,inactive,–,–,–,–
N#CNC(=NCCCCCCOc1ccc(Cl)cc1)Nc1ccncc1,0.0105 µM (active),–,0.001 µM (active),0.0042 µM (active),0.0074 µM (active),–,0.0105 µM (active),0.0059 µM (active),0.0093 µM (active),0.132 µM (active),–,0.0235 µM (active),inactive,0.0118 µM (active),0.662 µM (active),8.33 µM (active),18.7 µM (active),0.0187 µM (active),–
CCC(C)CCCCC(=O)N[C@@H](CCN)C(=O)NC(C(=O)N[C@H](CCN)C(=O)N[C@@H]1CCNC(=O)C([C@@H](C)O)NC(=O)[C@@H](CCN)NC(=O)[C@@H](CCN)NC(=O)[C@@H](CC(C)C)NC(=O)[C@H](Cc2ccccc2)NC(=O)[C@H](CCN)NC1=O)[C@@H](C)O (stereo partly drawn) ({Octanoyl(6-Me)}-[Dab][ξThr(3R)][dDab][dDab][Dab]F[dL][dDab][dDab][ξThr(3R)]; lactam 4-C),inactive,inactive,–,inactive,–,inactive,inactive,–,inactive,inactive,inactive,–,–,–,–,inactive,–,inactive,–
Oc1ccc([C@@H]2Oc3ccc(O)cc3[C@@H]3CCC[C@@H]32)cc1,–,11.8 µM (active),inactive,inactive,–,18.7 µM (active),–,–,–,23.5 µM (active),23.5 µM (active),–,14.8 µM (active),14.8 µM (active),inactive,–,–,–,–
O=C(O)C=Cc1ccc(Cn2ccnc2)cc1,inactive,inactive,–,inactive,inactive,inactive,inactive,inactive,inactive,inactive,–,inactive,–,inactive,–,–,–,inactive,–
CC(C)(O)CC[C@@H](O)[C@](C)(O)[C@H]1CC[C@@]2(O)C3=CC(=O)[C@@H]4C[C@@H](O)[C@@H](O)C[C@]4(C)[C@@H]3CC[C@]12C,inactive,inactive,–,inactive,–,–,inactive,–,inactive,–,inactive,–,inactive,–,–,inactive,–,inactive,–
Nc1nc(=O)n([C@H]2CSC(CO)O2)cc1F (some centres undefined),inactive,–,inactive,–,inactive,–,inactive,–,inactive,inactive,–,–,–,inactive,inactive,–,–,inactive,–
NC[C@H]1O[C@H](O[C@H]2[C@@H](O)[C@@H](O[C@H]3O[C@H](CO)[C@@H](O)[C@H](N)[C@@H]3O)[C@H](N)C[C@@H]2N)[C@H](N)C[C@H]1O,1.87 µM (active),inactive,inactive,–,inactive,inactive,inactive,inactive,inactive,inactive,inactive,–,inactive,–,inactive,–,2.09 µM (active),inactive,–
CCCc1nc(C(C)(C)O)c(C(=O)O)n1Cc1ccc(-c2ccccc2-c2nn[nH]n2)cc1,inactive,–,inactive,inactive,–,inactive,inactive,–,inactive,inactive,inactive,–,–,inactive,inactive,inactive,–,inactive,–
CC(C=CC=C(C)C=CC1=C(C)CCCC1(C)C)=CC=CC=C(C)C=CC=C(C)C=CC1=C(C)CCCC1(C)C,14.8 µM (active),–,–,–,13.2 µM (active),–,–,5.9 µM (active),16.6 µM (active),–,–,–,16.6 µM (active),inactive,16.6 µM (active),–,14.8 µM (active),inactive,–
C[C@@H](Cc1cc2c(c(C(N)=O)c1)N(CCCO)CC2)NCCOc1ccccc1OCC(F)(F)F,inactive,inactive,inactive,–,inactive,–,–,–,inactive,inactive,inactive,inactive,–,–,–,–,–,–,–
CCCCCCCN(CC)CCCC(O)c1ccc(NS(C)(=O)=O)cc1 (centres undefined),inactive,–,20.9 µM (active),16.6 µM (active),–,–,–,–,inactive,–,inactive,–,–,inactive,–,–,–,–,–
Cc1ccc([N+](=O)[O-])cc1S(=O)(=O)N(C)N=Cc1cnc2ccc(Br)cn12,0.0105 µM (active),0.0132 µM (active),–,0.0209 µM (active),0.0235 µM (active),–,0.0526 µM (active),0.0296 µM (active),0.0332 µM (active),0.0418 µM (active),0.0148 µM (active),–,–,0.0662 µM (active),–,–,0.0833 µM (active),0.0264 µM (active),–
Oc1cc(-c2nc(-c3ccccc3)[nH]c2-c2ccncc2)ccc1Cl,18.7 µM (active),–,2.64 µM (active),14.8 µM (active),16.6 µM (active),3.72 µM (active),10.5 µM (active),4.69 µM (active),14.8 µM (active),20.9 µM (active),16.6 µM (active),16.6 µM (active),2.96 µM (active),20.9 µM (active),0.332 µM (active),–,18.7 µM (active),inactive,3.32 µM (active)
